Rows were chosen to be rich in hits. Some 3.5% of all compounds tested hit in one or more screens of this group.
MBD2 DNA inh: inhibitors of human MBD2 binding to methylated oligonucleotide. TR-FRET. 370,000 tested, 0.31% active. Q9UBB5. inhibition, % at 4.4 µM; in the data active = inhibition above about 13%
UHRF1 MBD2 ctr: human UHRF1 methylated DNA binding inhibitors; Q96T88; UHRF1 binding to methylated oligo, TR-FRET; inhibition, % at 4.4 µM; 370,000 tested, 0.75% active; in the data active = inhibition above about 21%;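 note: UHRF1 SRA domain binding a hemimethylated CpG hairpin DNA probe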
LEDGF integ inh: blocks HIV-1 LEDGF/p75-dependent DNA integration. AID 743269. 370,000 tested, 0.64% active. inhibition, % at 3.7 µM. TR-FRET IN-LEDGF/p75 DNA integration, Eu/Cy5;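 active = inhibition above the screen-wide mean plus 3 SD, cut at about 13% in these data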;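 note: signal is the Cy5 over europium emission ratio at 671 and 618 nm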
PG9 binder: PG9 antibody binding by small molecule | TR-FRET gp120-PG9 antibody binding | inhibition, % at 6.7 µM | 360,000 tested, 0.43% active; in the data active = inhibition above about 8.5%
rCAG binder: molecules binding r(CAG) RNA repeats; r(CAG) RNA repeat, TO-PRO-1 dye displacement fluorescence; inhibition, % at 3 µM; 370,000 tested, 1.3% active;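 active = inhibition above the plate cutoff, the mean of all test compounds on that plate plus 3 SD, cut at about 35% in these data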;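 note: higher means more dye released from RNA so lower well fluorescence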
DNMT1 inh: blocks human DNA methyltransferase DNMT1; inhibition (reported as % activation of signal), % at 10 µM; DNMT1 molecular beacon, Hinp1I cleavage, fluorescence; AID 588458; P26358; 360,000 tested, 0.83% active; in the data active = inhibition above about 50%
Target sequence (P26358 504-1616 limits assumed): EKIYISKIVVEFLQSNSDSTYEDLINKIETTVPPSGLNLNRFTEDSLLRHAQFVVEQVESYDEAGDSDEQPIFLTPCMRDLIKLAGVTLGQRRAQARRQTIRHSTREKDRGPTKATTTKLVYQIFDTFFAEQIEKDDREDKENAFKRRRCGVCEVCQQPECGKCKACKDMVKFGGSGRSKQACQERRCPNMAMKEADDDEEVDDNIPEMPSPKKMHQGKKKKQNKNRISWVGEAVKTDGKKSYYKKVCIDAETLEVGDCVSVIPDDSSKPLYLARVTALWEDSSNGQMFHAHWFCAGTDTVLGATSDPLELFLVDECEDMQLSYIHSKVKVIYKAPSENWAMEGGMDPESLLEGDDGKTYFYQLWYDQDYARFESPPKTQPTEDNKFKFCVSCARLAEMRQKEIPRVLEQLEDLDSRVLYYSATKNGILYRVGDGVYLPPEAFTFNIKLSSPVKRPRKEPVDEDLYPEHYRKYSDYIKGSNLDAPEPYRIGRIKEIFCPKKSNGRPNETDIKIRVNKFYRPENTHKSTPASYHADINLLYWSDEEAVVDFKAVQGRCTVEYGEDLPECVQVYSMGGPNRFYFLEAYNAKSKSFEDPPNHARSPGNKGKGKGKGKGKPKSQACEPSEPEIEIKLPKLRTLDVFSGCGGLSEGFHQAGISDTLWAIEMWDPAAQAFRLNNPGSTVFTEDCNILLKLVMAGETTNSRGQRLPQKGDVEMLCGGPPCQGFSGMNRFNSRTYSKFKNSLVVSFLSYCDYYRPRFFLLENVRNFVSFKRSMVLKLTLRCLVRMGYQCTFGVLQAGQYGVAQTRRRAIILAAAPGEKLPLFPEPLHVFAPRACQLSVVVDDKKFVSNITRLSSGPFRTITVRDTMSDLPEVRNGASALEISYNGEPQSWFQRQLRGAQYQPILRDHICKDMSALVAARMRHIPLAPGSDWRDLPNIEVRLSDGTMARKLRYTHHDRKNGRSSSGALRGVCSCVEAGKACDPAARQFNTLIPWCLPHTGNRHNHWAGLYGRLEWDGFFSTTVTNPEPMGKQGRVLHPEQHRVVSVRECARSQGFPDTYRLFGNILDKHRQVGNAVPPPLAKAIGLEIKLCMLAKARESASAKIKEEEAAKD
rCAG bind conf: r(CAG) RNA repeat binding, confirmation | inhibition, % at 3 µM | shares compounds with rCAG binder | TO-PRO-1 dye displacement fluorescence | 4,300 tested, 70% active | AID 652065;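 active = inhibition above a per-plate cutoff, the mean inhibition of sample wells plus 3 SD, cut at about 35% in these data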;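 note: loss of TO-PRO-1 fluorescence as compound displaces dye from 1x1 AA loop RNA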
DNA CAG counter: counter-screen for rCAG RNA binders: DNA CAG dye complex inhibitors | shares compounds with rCAG binder | d(CAG) DNA oligo TO-PRO-1 dye displacement, fluorescence | inhibition, % at 3 µM | 4,300 tested, 94% active | AID 652068;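 active = inhibition above its plate's cutoff, the mean test-well inhibition plus 3 SD, cut at about 4.8% in these data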;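 note: hits displace the dye from DNA and so lower well fluorescence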
DNA CAG DR: DNA CAG dye complex inhibition, dose response counter-screen. shares compounds with rCAG binder. DNA CAG/GTC duplex TO-PRO-1 dye displacement fluorescence. IC50, µM. 250 tested, 20% active. AID 686960; in the data active = IC50 below about 10 µM
A number is an active result; n = inactive; x = not tested or not shown.

SMILES	MBD2 DNA inh	UHRF1 MBD2 ctr	LEDGF integ inh	PG9 binder	rCAG binder	DNMT1 inh	rCAG bind conf	DNA CAG counter	others
Cc1ccc(CSc2nnc(SCC(=O)N/N=C/c3ccc(C(=O)O)cc3)s2)cc1	n	n	n	n	43	n	41	11
COc1ccc(/C(N)=N/OC(=O)Cc2cccs2)cc1	n	n	n	n	46.7	n	n	n
Cc1ccc(C(=O)NCC(=O)NCCCc2ccccc2)cc1	n	n	n	n	n	n	x	x
COc1cc2[nH]c(=S)nc(Nc3ccc(NC(C)=O)cc3)c2cc1OC	n	n	n	n	37	n	n	6.4
COc1ccccc1/C=C1\N=C(C(C)(C)C)OC1=O	n	n	n	n	n	n	x	x
COc1ccc(CN2CCN(Cc3ccc4cc(F)ccc4n3)CC2CCO)c(C)c1C (configuration not stated)	n	n	n	n	n	n	x	x
CC(=O)c1sc(N/N=C\c2c(O)ccc3ccccc23)nc1C	n	n	n	n	52	n	60	29
CCN(CC)c1nc(Nc2ccc(Cl)cc2)nc(OCC#N)n1	n	n	n	n	51	n	n	n
COC(=O)[C@]12C[C@H](CC(=O)N3CCOCC3)C(=O)N(CCc3ccc(OC)c(OC)c3)C1=C[C@H](C1CCCC1)O[C@@H]2C	n	n	n	x	n	x	x	x
Cc1cc(OCC(=O)NNC(=S)NC(=O)c2ccc(Br)o2)ccc1Cl	n	n	n	n	45.2	n	68.9	21.9	DNA CAG DR=n
COc1ccc(OC)c(S(=O)(=O)NCC2CCN(C(=O)C(=O)c3cc4ccccc4o3)CC2)c1	n	n	n	n	n	x	x	x
CN1C(=O)/C(=C/c2ccc(OC(=O)c3ccco3)cc2)SC1=S	n	n	n	n	n	n	x	x
Cc1ccc(NC(=S)NNc2ccc([N+](=O)[O-])cc2S(=O)(=O)Nc2ccccc2C(=O)O)cc1C	n	n	n	n	91.1	n	93.5	70.3
CC(C)C1C(=O)N(Cc2cn(CCC3OCCO3)nn2)CCS(=O)(=O)N1Cc1ccc(-c2ccc(F)cc2Cl)cc1 (configuration not stated)	n	n	n	n	n	n	x	x
COc1cccc(C2c3[nH]c4ccccc4c3C[C@H]3C(=O)N(c4ccccc4C(=O)N4CCCC4C(=O)O)C(=O)N23)c1 (some centres not stated)	n	n	n	n	n	n	x	x
O=C(CSc1ccc(Br)c2cccc(Cl)c12)Nc1ccc(S(=O)(=O)Nc2nccs2)cc1	n	n	n	n	76.9	n	74.9	43.2
COCCN=c1scc(-c2cccs2)n1/N=C/c1ccc(O)c(O)c1O	n	n	n	n	48	n	62	30	DNA CAG DR=9.2
CCOc1cc(C=O)ccc1OCCn1c([N+](=O)[O-])cnc1C	n	n	n	n	n	n	x	x
CCCc1cc(C(=O)Nc2cccc(-c3nn[nH]n3)c2)sc1C	n	n	n	n	40	n	35	8.5
Cc1ccc(S(=O)(=O)Oc2ccc(C3C4=C(CCCC4=O)N(CCC(=O)O)C4=C3C(=O)CCC4)cc2Cl)cc1	n	n	n	n	36	n	37	11
CC(C)(C)c1ccc(-c2cn(C[C@H](Cc3ccccc3)n3c(=O)c4ccccc4n3Cc3ccco3)nn2)cc1	n	n	n	x	n	x	x	x
COc1ccc(Cn2cc(CN3[C@@H](Cc4ccccc4)COc4cc(Br)ccc4S3(=O)=O)nn2)cc1	n	n	n	x	n	x	x	x
Cc1ccc2nc(N/C(=N/S(=O)(=O)c3cccs3)c3ccccc3Cl)sc2c1	n	n	n	n	71	n	51	19
O=C(COC(=O)c1cc(=O)c2ccccc2o1)Nc1ccccc1F	n	n	n	n	n	n	x	x
Cc1c(C(=O)Nc2ccccc2)c2ccc(C(F)(F)F)cc2n1O	n	n	n	n	n	n	x	x
SMILES	MBD2 DNA inh	UHRF1 MBD2 ctr	LEDGF integ inh	PG9 binder	rCAG binder	DNMT1 inh	rCAG bind conf	DNA CAG counter	others
Cc1ccc(-n2c(SCC(=O)Nc3ccc(S(=O)(=O)Nc4nccs4)cc3)nnc2-c2cccs2)cc1	n	n	n	x	71.2	x	67.2	24.6
CC(NC(=O)CSc1ncn[nH]1)c1ccc(Cl)cc1Cl (configuration not stated)	n	n	n	n	n	n	x	x
COc1cc(/C=C(\C#N)C(=O)NC(C)C)ccc1OCc1ccc(C(=O)O)cc1	n	n	n	n	n	n	x	x
CCOC(=O)C1=CCC2C(=O)N(C3CCCCC3)C(=O)C12 (configuration not stated)	n	n	n	n	n	n	x	x
O=C(CSc1ccccc1)Nc1ccc(S(=O)(=O)Nc2ncccn2)cc1	n	n	n	n	n	n	x	x
COc1ccc(Nc2ccc(Nc3ccc(OC)cc3)nn2)cc1	n	n	n	n	n	n	x	x
CCOC(=O)c1c(NC(=O)C2c3ccccc3Oc3ccccc32)sc(C(C)=O)c1C	n	n	n	n	n	n	x	x
C[C@H]1CN([C@@H](C)CO)C(=O)Cc2cc(NC(=O)Cn3cnnn3)ccc2O[C@H]1CN(C)Cc1ccncc1	n	n	n	n	n	n	x	x
COC(=O)c1sccc1NC(=O)CSc1ccccc1NS(=O)(=O)c1ccccc1Cl	n	n	n	n	36	n	62	20
COc1cc(/C=C2/SC(=S)N(CC(=O)O)C2=O)ccc1OC(=O)c1ccco1	n	n	n	n	41	n	46	15
COc1cc(C2C(C#N)=C(N)N(c3ccc(F)cc3)C3=C2S(=O)(=O)CC3)ccc1O (configuration not stated)	n	n	n	n	38	n	n	9.0
CCc1nc2ccc(C(=O)N3CCN(C(=O)c4ccco4)CC3)cn2c1N(C=O)Cc1ccc(OC)cc1	n	n	n	n	n	n	x	x
Cc1ccccc1C(=O)Nc1ccc(N2CCCC2)cc1	n	n	n	n	n	n	x	x
CCCC[C@@H]1C=C(C(=O)O)[C@H](c2ccc(Br)cc2)N1S(=O)(=O)c1ccc(C)cc1	n	n	n	n	53	n	54	19
COc1cccc(NC(=O)c2cc(-c3ccc(C)o3)nc3ccccc23)c1	n	n	n	n	n	n	x	x
O=C1/C(=C\c2cccc(O)c2O)SC(=S)N1Cc1ccccc1	n	n	n	n	37.2	n	82.9	52.6
CCCCNC(=O)NS(=O)(=O)c1ccc(NC(=O)CSc2nnc(-c3cccs3)n2-c2ccc(OC)cc2)cc1	n	n	n	x	53.9	x	62.1	22.7
